# Source: PubChem BioAssay (NCI)
# The panel holds about 83,000 compounds, 20% with a hit somewhere; the sample as a whole holds those more often.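 Treatment: one concentration, 48 hours, 96-well format. Scoring: percent growth, with anything below 10 considered active.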 A number with no mark means an inactive call. Calls of active or inactive are those of the source.
# Tested on: NCI-H226 lung
# Assay: NCI-60 one-dose screen, 48 h (100 = growth as untreated, 0 = no growth, -100 = all killed)
# Details: 10 µM unless noted
# Experimental: Growth inhibition of the NCI-H226 human Non-Small Cell Lung tumor cell line is measured as a screen for anti-cancer activity. Cells are grown in 96 well plates and exposed to the test compound for 48 hours. Compounds are tested at a single concentration, which is 10^-5 M for most compounds. The reported endpoint is percent growth (GI% or GIPRCNT), where numbers from 0 - 100% represent growth inhibition, and numbers from -100% - 0 represent cell death. For example, a value of 40 represents 60% growth inhibition. A value of 0 means no net growth occurred over the course of the experiment. A value of -40 indicates 40% of cells at the beginning of the experiment died by the end of the experiment. A value of -100 means all cells are dead at the end of the experiment.
# NCI-60 Human Tumor Cell Lines Screen was performed using the standard one-dose NCI protocol, which is described in more detail at https://dtp.cancer.gov/discovery_development/nci-60/default.htm.
# Compounds with GIPRCNT values below 10 were considered active. Activity score was based on GIPRCNT using the following formula: […]
# Score is 0 for GIPRCNT values of 100 or above, 50 for GIPRCNT values of 0, and 100 for GIPRCNT values of -100.
row,SMILES,growth
1,COc1ccc(-c2ccc(-c3ccc(C(=N)N)o3)o2)cc1,78.2%
2,COC(=O)[C@H](C)NC(=O)[C@@H]1CCCN1C(=O)CNC(=O)[C@H](C)N,101%
3,CC(=O)OCC(=O)O[C@@H]1C[C@]2(C(C)C)O[C@@]1(C)[C@@H]1CC[C@@H](C)[C@H]1[C@@H]2OC(=O)/C=C/c1ccccc1,68.4%
4,Cc1cc2c(c(C)n1)CN(C(=O)Nc1nc(-c3cncs3)ccc1N)C2,107%
5,CCN(CC)CCCNc1cc(OC)cc2cccnc12,92.7%
6,O=C(/C=C/c1ccc(Cl)cc1)c1ccc(Nc2ccnc3cc(Cl)ccc23)cc1,111%
7,c1ccc2cc(Cn3cc[n+](Cc4ccc5ccccc5c4)c3)ccc2c1,52.1%
8,Nc1ncnc2c1N=C(c1ccc([N+](=O)[O-])cc1)CC(c1ccc3c(c1)OCO3)N2 (stereo not given),86.5%
9,O=C(OCC(O)(CO)C(=O)NC12CC3CC(CC(C3)C1)C2)c1ccc(Cl)cc1 (stereo not given),89.1%
10,C=C(CNCCO)[C@@H]1CC[C@]2(CO)CC[C@]3(C)[C@H](CC[C@@H]4[C@@]5(C)CCC(NCCO)C(C)(C)[C@@H]5CC[C@]43C)[C@@H]12 (stereo not given in full),96.5%
11,CCOC(=O)c1c2c(n3ccc(NC(=O)CCN4CCCC4)cc13)C(=O)c1ncccc1C2=O,63.6%
12,CC(=O)c1ccc(Nc2nccc(-c3ccc(Cl)cc3)n2)cc1,54%
13,CCCS(=O)(=O)Nc1cccc(Nc2ncnc3cc(NC(=O)CCl)ccc23)c1Cl,-18.3% (active)
14,O=C(OCc1ccc2c(Br)cc(Br)c(O)c2n1)N1CCN(C(=O)c2cc3ccccc3[nH]2)CC1,39.5%
15,CCOC(=O)C1=C(C)N(C)C(=O)N(C)C1c1ccccc1 (stereo not given),93.3%
16,CCCCCCCCCCCCCC[n+]1ccc2c(C)c3c(c(C)c2c1)c1cc(O)ccc1n3CC,-40.5% (active)
17,CCCCCC(C)(O)C(C(=O)O)c1ccccc1 (stereo not given),104%
18,Cc1cccc(C)c1NC(=O)Nc1ccccc1,107%
19,Cc1ccc(-c2nc(C#N)c(S(=O)(=O)n3nc(C)cc3N)o2)cc1,94.1%
20,COc1cc(C(=O)c2c(-c3ccccc3)oc3ccccc23)cc(OC)c1O,52.8%

row,SMILES,growth
1,Oc1cccc(-c2nc(-c3n[nH]c(=S)n3-c3ccccc3)cc3c2[nH]c2ccccc23)c1,52.6%
2,CC(Cc1cccc2ccccc12)C(N)=O (stereo not given),100%
3,CC(=O)O[C@H]1CC[C@@]2(C)C(=CC[C@@H]3[C@@H]2CC[C@]2(C)C(Cl)=C(c4nc5ccc(Cl)cn5c4NC(C)(C)C)C[C@@H]32)C1,92.3%
4,O=C(CSc1nnc(-c2ccc(Cl)c(Cl)c2)n1-c1ccccc1)Nc1ccc(C(=O)/C=C/c2ccc(Cl)cc2)cc1,89.1%
5,O=c1ccc2nc(-c3ccccc3)nn(-c3ccccn3)c-2c1,91.9%
6,COc1ccc(-c2csc(NC(=O)CSc3nc(C)cc(=O)[nH]3)n2)cc1,111%
7,Cc1c2cnccc2c(C)c2c1c1cc(C(=O)O)ccc1n2C,-25.8% (active)
8,CCCCCCCC/C=C\CCCCCCCCOc1ccc(CC(=O)NCC[N+]2(C)CCCC2)cc1,66.4%
9,Nc1ccc(Cl)c2c(=O)c3ccccc3[nH]c12,77%
10,O=C(Oc1ccccc1)c1cc(O)c(O)c(O)c1,89.8%
11,O=C(CNc1ncco1)Nc1ccc(S(=O)(=O)c2ccc(NC(=O)CNc3ncco3)cc2)cc1,-17.7% (active)
12,CC(CN)[C@@H]1CC[C@]2(CO)CC[C@]3(C)[C@H](CC[C@@H]4[C@@]5(C)CCC(NCCO)C(C)(C)[C@@H]5CC[C@]43C)[C@@H]12 (stereo not given in full),95.8%
13,COc1ccc(C(=O)/C=C/c2ccc(Cl)cc2)cc1S(N)(=O)=O,84.3%
14,C(=N\Nc1nnc2n1N=C(c1ccccc1)CS2)/c1ccc(OCc2ccccc2)cc1,88.9%
15,CCOC(=O)/C(=C\c1ccccc1Cl)P(=O)(OCC)OCC,66.4%
16,Cc1oc2ccc(O)c(CN3CCCCCC3)c2c1C(=O)Nc1ccc(C(F)(F)F)cc1,72.4%
17,CCN1C(=O)N(CC)C2C1NN=c1s/c(=C\c3ccc(F)cc3)c(=O)n12 (stereo not given),63.4%
18,O=C(/C=C/C12c3ccccc3C(c3ccccc31)C1C(=O)NC(=O)C12)c1cccs1 (stereo not given),73.4%
19,COc1ccccc1/C=C/C1=C(C)CCC(c2ccccc2OC)C1C (stereo not given),45.8%
20,O=C1/C(=C/c2cccc(Br)c2)COc2ccc(O)c(O)c21,83.4%
